In PubChem BioAssay (EPA / NIEHS) one finds outcome and AC50 data, which are given here for three compounds.

Several values for one entry are separate records, joined by “and”; a condition that tells them apart may be missing. Equal values may be shown once. Some compounds were tested as several samples or in several runs, with calls that do not always agree. Activity calls are given as the source filed them. How the source made its calls: active means hit-call score of the fitted dose curve at least 0.9, where 1 is the maximum; inactive means score below 0.9.

Read-out in experiment [1]: Monocyte Chemoattractant Protein-1 (MCP1), CCL2 (gene 6347)
In words: BSK_CASM3C_MCP1: BioMAP Diversity Plus: CASM3C Assay for Monocyte Chemoattractant Protein-1 (MCP1) Biomarker Activity (AID 2283046). The following applies: primary human coronary artery smooth muscle cells; actives raise or lower the signal.

Experiment [2] in a line: BSK_CASM3C_Proliferation: Cell Proliferation Assessment in the BioMAP Diversity Plus: CASM3C Assay (AID 2283047).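 Further: sulforhodamine B total protein stain as relative cell number at 560 nm; sub-confluent cells exposed 48 h before staining; fitted both ways against DMSO so gain or loss of cell number.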 The following applies: primary human coronary artery smooth muscle cells.
Read-out in experiment [3]: Tissue Factor, F3 (gene 2152)
In words: BSK_CASM3C_TissueFactor: BioMAP Diversity Plus: CASM3C Assay for Tissue Factor Biomarker Activity (AID 2283052).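 Further: cell surface tissue factor protein level read by ELISA.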 As to conditions: primary human coronary artery smooth muscle cells; actives raise or lower the signal.

Read-out in experiment [4]: Interferon-gamma inducible Protein 10 (IP10), CXCL10 (gene 3627)
In words: BSK_hDFCGF_IP10: BioMAP Diversity Plus: hDFCGF Assay for Interferon-gamma inducible Protein 10 (IP10) Biomarker Activity (AID 2283053). As to conditions: primary human foreskin fibroblasts; actives raise or lower the signal. Summed up:
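ELISA read-out of IP-10 (CXCL10) from primary human skin fibroblasts, 24 h after compound addition. Gain or loss of signal versus DMSO baseline, bidirectional curve fitting.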

Read-out in experiment [5]: Epidermal growth factor receptor (EGFR), EGFR (gene 1956)
In words: BSK_hDFCGF_EGFR: BioMAP Diversity Plus: hDFCGF Assay for Epidermal growth factor receptor (EGFR) Biomarker Activity (AID 2283057). As to conditions: primary human foreskin fibroblasts; actives raise or lower the signal. Summed up:
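ELISA readout of EGFR on human dermal fibroblasts (primary foreskin cells), 24 h post-dosing; bidirectional curve fit vs DMSO baseline, gain or loss of signal scored.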

Read-out in experiment [6]: Interleukin-8 (IL8), CXCL8 (gene 3576)
In words: BSK_hDFCGF_IL8: BioMAP Diversity Plus: hDFCGF Assay for Interleukin-8 (IL8) Biomarker Activity (AID 2283058). As to conditions: primary human foreskin fibroblasts; actives raise or lower the signal. The gist of the method: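 IL-8 levels read by ELISA at 24 hours after dosing human skin fibroblast cultures. Parallel SRB staining assessed overt cytotoxicity, and gain or loss of signal was fitted against DMSO control.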

Experiment [7] is described as follows: BSK_hDFCGF_Proliferation: Cell Proliferation Assessment in the BioMAP Diversity Plus: hDFCGF Assay (AID 2283059).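 Further: curves fitted for both rise and fall of signal versus DMSO baseline.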 As to conditions: primary human foreskin fibroblasts. Summed up:
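Total protein read at 560 nm after 0.1% SRB staining of TCA-fixed human skin fibroblasts, […]. Activity is fitted in both directions relative to DMSO as baseline.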

Experiment [8] in a line: BSK_hDFCGF_SRB: Viability Assessment in the BioMAP Diversity Plus: hDFCGF Assay (AID 2283061).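 Further: cells exposed to compound for 24 h before the read.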 The following applies: primary human foreskin fibroblasts. Summed up: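 Viability was read as total protein: after 10% TCA fixation, wells were stained with 0.1% sulforhodamine B and read at 560 nm. Primary human foreskin fibroblasts were dosed for 24 h, with bidirectional fitting versus DMSO.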

Read-out in experiment [9]: TIMP metallopeptidase inhibitor 1 (TIMP1), TIMP1 (gene 7076)
In words: BSK_hDFCGF_TIMP1: BioMAP Diversity Plus: hDFCGF Assay for TIMP metallopeptidase inhibitor 1 (TIMP1) Biomarker Activity (AID 2283062). As to conditions: primary human foreskin fibroblasts; actives raise or lower the signal. The gist of the method:
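TIMP-1 measured by ELISA 24 h after chemical dosing of primary human skin fibroblasts, with gain or loss fitted relative to DMSO. Parallel SRB staining (560 nm) monitored overt cytotoxicity.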

Read-out in experiment [10]: Monokine induced gamma interferon (MIG), CXCL9 (gene 4283)
In words: BSK_hDFCGF_MIG: BioMAP Diversity Plus: hDFCGF Assay for Monokine induced gamma interferon (MIG) Biomarker Activity (AID 2283063). As to conditions: primary human foreskin fibroblasts; actives raise or lower the signal. The gist of the method:
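Human primary foreskin fibroblasts in the hDFCGF system, exposed to test chemical for 24 h; MIG measured by ELISA. Bidirectional curve fitting against DMSO negative control as activity baseline.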

Read-out in experiment [11]: Matrix Metallopeptidase 1 (MMP1), MMP1 (gene 4312)
In words: BSK_hDFCGF_MMP1: BioMAP Diversity Plus: hDFCGF Assay for Matrix Metallopeptidase 1 (MMP1) Biomarker Activity (AID 2283064). As to conditions: primary human foreskin fibroblasts; actives raise or lower the signal. The gist of the method: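 MMP1 levels quantified by ELISA 24 h after dosing human dermal fibroblast cultures, with parallel SRB total-protein staining for overt cytotoxicity. Data fitted in both directions against DMSO baseline.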

Read-out in experiment [12]: Vascular cell adhesion molecule 1 (VCAM1), VCAM1 (gene 7412)
In words: BSK_hDFCGF_VCAM1: BioMAP Diversity Plus: hDFCGF Assay for Vascular cell adhesion molecule 1 (VCAM1) Biomarker Activity (AID 2283065).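 On AC50: VCAM-1 protein level quantified by ELISA after 24 h chemical exposure.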 As to conditions: primary human foreskin fibroblasts; actives raise or lower the signal. Summed up:
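ELISA readout of VCAM-1 on human dermal fibroblast primary cultures, 24 h after chemical exposure. Gain or loss of signal fitted in both directions against DMSO baseline.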

Read-out in experiment [13]: Plasminogen activator inhibitor-1 (PAI1), SERPINE1 (gene 5054)
In words: BSK_hDFCGF_PAI1: BioMAP Diversity Plus: hDFCGF Assay for Plasminogen activator inhibitor-1 (PAI1) Biomarker Activity (AID 2283066). The following applies: primary human foreskin fibroblasts; actives raise or lower the signal. Summed up:
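ELISA readout of PAI-1 from primary human skin fibroblast cultures, 24 h after compound addition. Gain or loss of signal was fitted bidirectionally against DMSO baseline.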

Read-out in experiment [14]: Interferon-gamma inducible Protein 10 (IP10), CXCL10 (gene 3627)
In words: BSK_KF3CT_IP10: BioMAP Diversity Plus: KF3CT Assay for Interferon-gamma inducible Protein 10 (IP10) Biomarker Activity (AID 2283068). As to conditions: primary human keratinocytes with fibroblasts; actives raise or lower the signal. The gist of the method: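 Human keratinocyte plus foreskin fibroblast primary co-culture exposed to test chemical for 24 h; IP-10 measured by ELISA. Concentration-response fitted bidirectionally against DMSO control as baseline.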

Read-out in experiment [15]: Transforming growth factor beta 1 (TGFb1), TGFB1 (gene 7040)
In words: BSK_KF3CT_TGFb1: BioMAP Diversity Plus: KF3CT Assay for Transforming growth factor beta 1 (TGFb1) Biomarker Activity (AID 2283072). The following applies: primary human keratinocytes with fibroblasts; actives raise or lower the signal. Summed up:
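Read-out: ELISA for TGF-b1 in keratinocyte/foreskin fibroblast human skin co-culture, 24 h after dosing; bidirectional curve fit vs DMSO baseline; gain or loss of signal scored.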

Read-out in experiment [16]: urokinase plasminogen activator (uPA), PLAU (gene 5328)
In words: BSK_KF3CT_uPA: BioMAP Diversity Plus: KF3CT Assay for urokinase plasminogen activator (uPA) Biomarker Activity (AID 2283075). As to conditions: primary human keratinocytes with fibroblasts; actives raise or lower the signal. The gist of the method: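 ELISA read-out of uPA 24 h after dosing human skin keratinocytes co-cultured with foreskin fibroblasts. Signal change fitted both ways relative to DMSO; sulforhodamine B on parallel cultures marks overt cytotoxicity.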

Read-out in a further experiment: CD40, CD40 (gene 958)
In words: BSK_LPS_CD40: BioMAP Diversity Plus: LPS Assay for CD40 Biomarker Activity (AID 2283076). The following applies: primary human HUVEC with PBMC; actives raise or lower the signal. Summed up: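 In the LPS system of human endothelial cells with peripheral blood mononuclear cells, CD40 levels were read by ELISA 24 h post-treatment. Signal changes in either direction were fitted against the DMSO baseline, with parallel SRB protein staining.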

Experiment [17] in a line: BSK_LPS_SRB: Viability Assessment in the BioMAP Diversity Plus: LPS Assay (AID 2283079).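 Further: total protein by sulforhodamine B absorbance as a cytotoxicity measure; measured one day after compound addition.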 As to conditions: primary human HUVEC with PBMC. The gist of the method:
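SRB viability endpoint: cells fixed with 10% TCA, stained with 0.1% SRB, read at 560 nm, 24 h post-dose. HUVEC/PBMC co-culture; signal change in either direction scored relative to DMSO.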

Read-out in experiment [18]: Macrophage colony-stimulating factor (MCSF), CSF1 (gene 1435)
In words: BSK_LPS_MCSF: BioMAP Diversity Plus: LPS Assay for Macrophage colony-stimulating factor (MCSF) Biomarker Activity (AID 2283083). The following applies: primary human HUVEC with PBMC; actives raise or lower the signal. The gist of the method: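 Bidirectional fitting against DMSO was applied to M-CSF levels read by ELISA at 24 h post-dose. The system pairs human umbilical vein endothelium with peripheral blood mononuclear cells; parallel SRB staining tracked cytotoxicity.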

Read-out in experiment [19]: Human Leukocyte Antigen - DR isotype (HLADR), HLA-DRA (gene 3122)
In words: BSK_CASM3C_HLADR: BioMAP Diversity Plus: CASM3C Assay for Human Leukocyte Antigen - DR isotype (HLADR) Biomarker Activity (AID 2283043).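 Further: cell-surface HLA-DR protein level quantified by ELISA.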 The following applies: primary human coronary artery smooth muscle cells; actives raise or lower the signal.

A word on the AC50: it is the concentration giving half of the maximal activity seen. Turning to `Nc1ccc(-c2ccc(N)c(N)c2)cc1N`, the result in experiment [1], in experiment [2], in experiment [4], in experiment [5], in [6] and in experiment [7] was inactive. In addition, the result in experiment [8], in [9], in [10], in experiment [11], in experiment [13] and in experiment [14] was inactive. Further, the outcome was “inactive” in experiment [16]; “inactive” with CD40, CD40 (gene 958); “inactive” in [17]; “inactive” in experiment [18]. Further, the AC50 is 11.3 µM (active) in experiment [3], 11.7 µM (active) in [12] and 26.6 µM (active) in experiment [15].
As for `CC(C)CCCCCCCOP(=O)(Oc1ccccc1)Oc1ccccc1`, the outcome in [19], in [1], in [2] and in experiment [3] was inactive. Further, the AC50 is 9.26 µM (active) in experiment [4]; 3.97 µM (active) in experiment [5]; 25.7 µM (active) in [6]; 3.16 µM (active) in [7]; 8.83 µM (active) in experiment [8]; 12.8 µM (active) in [9]. For the same compound, the AC50 in experiment [10] is 11 µM (active); in experiment [11], 20 µM (active); in experiment [12], 5.85 µM (active); in [13], 8.46 µM (active); in experiment [14], 30.3 µM (active); in experiment [15], 20 µM (active). The half-maximal activity concentration (AC50) in experiment [16] is 20 µM (active); with CD40, CD40 (gene 958), 11.3 µM (active); in experiment [17] it was 23.7 µM (active); in [18], 15.3 µM (active).
As to `O=C(O)CCCc1ccc(N(CCCl)CCCl)cc1`, the AC50 in [19] is 15.9 µM (active) and 20 µM (active); in [1] it was 24 µM (active) and 20 µM (active); in experiment [2], 20 µM (active) and 1.6 µM (active); in experiment [3], 15.2 µM (active) and 5.57 µM (active); in [7] it was 6.32 µM (active) and 5.54 µM (active); in experiment [14], 31.9 µM (active) and 36.2 µM (active). For the same compound, the half-maximal activity concentration (AC50) in experiment [15] was 29.8 µM (active); with CD40, CD40 (gene 958) it was 20 µM (active); in experiment [17], 20 µM (active); in experiment [18] it was 17.7 µM (active) and 20 µM (active). For the same compound, the result in [4], in experiment [5], in experiment [6], in experiment [8], in [9] and in experiment [10] was inactive. For the same compound, the outcome in experiment [11], in [12], in [13], in experiment [15] and in [16] was inactive.
